# Out of some 48,000 compounds screened, about 13,000 (27%) showed an effect of 50% or more. This is one part of the list.
# System: Wolbachia pipientis
# Assay: Anti-Wolbachia Cell-Based Screen
# Assay type: functional
# Parameters: scale not given: in the data most compounds retested in dose-response had high values
# Details: 5 µM
row,SMILES,Percent Effect [%]
1,Cc1nc[nH]c1CN1CCC(CNC(=O)c2cccc3cnccc23)C1 (stereo unspecified),-8.641
2,CNC(=O)[C@H]1C[C@@H]2CN(Cc3ccc(C)cc3)C[C@H]1O2.O=C(O)C(F)(F)F,103.7
3,CCc1nccn1CC(=O)N1C[C@H]2CC[C@@H]1CN(C(=O)N(C)C)C2,6.839
4,Cc1nn(C)c(C)c1C1CCCN1C(=O)c1cnc2n[nH]c(C)c2c1 (stereo unspecified),-6.27
5,COc1ccc2c(C)c(C(=O)NCC3CN(S(C)(=O)=O)CCO3)oc2c1 (stereo unspecified),-45.67
6,CC(C)(C(=O)NCc1ccccc1F)n1cc(Br)cn1,10.35
7,Cl.NCC1CCCCN1C(=O)Cc1cccc(Br)c1 (stereo unspecified),-8.019
8,O=C(c1cc(-c2ccn(CC3CC3)n2)n2ccccc12)N1CCOCC1,-12.76
9,Cc1nc(N2CCCC2)nc(C)c1NS(C)(=O)=O,5.529
10,COCc1nnc(-c2cccc(C(=O)N(C)CC(C)(C)C)c2)o1,1.349
11,Cc1cnn(CCNc2ncnc3c2CCN(CC2CCOC2)CC3)c1 (stereo unspecified),11.29
12,O=C(NC1CCS(=O)(=O)C1)c1cn(C2CC2)c(=O)c2ccccc12 (stereo unspecified),92.4
13,CC(C)c1nnc(CN(C)C(c2ccccc2)c2ccc(F)cc2)o1 (stereo unspecified),6.032
14,CCC(=O)NC(c1ccc(C)cc1)c1cccc(S(C)(=O)=O)c1 (stereo unspecified),96.25
15,O=C(Cc1ccc2c(c1)CCC2)NCCNc1ncccn1,11.75
16,CN1C(=O)C[C@@H]2[C@@H]1CCN2C(=O)c1ccc[nH]1,-0.2597
17,CN1C[C@@H](N)C[C@H]1c1nc(-c2ccc3c(c2)OCO3)no1,-7.718
18,CN(C)CCCNC(=O)c1ccccc1NC(=O)c1cc(Cl)ccc1Cl,87.51
19,COCCC(=O)NC(C)(C(N)=O)c1cccc(Cl)c1 (stereo unspecified),111.9
20,O=C(Cc1cnn(-c2ccccc2)n1)NC(C1CC1)C1CC1,-0.6445
21,COCCc1noc(CN(C)C(=O)C(C)N2CCc3ccccc3C2)n1 (stereo unspecified),110.4
22,CCN1CCN(C[C@@H]2CN(c3ncccc3Cl)C[C@@H]2CO)CC1,-1.669
23,COCC(O)CNC(=O)c1coc(COc2ccc3sc(C)nc3c2)n1 (stereo unspecified),-2.868
24,Cc1ncsc1C(=O)NCCn1nc2ccccn2c1=O,-10.37

row,SMILES,Percent Effect [%]
1,CN(C)c1cc(C(=O)NCC2(c3ccc(F)cc3)CC2)ccn1,-8.141
2,CC(=O)N1CCC(c2cnc(NC3CCOCC3)cn2)CC1,89.11
3,CNC(=O)c1cc2c(nc1NCC1CC1)CCN(S(=O)(=O)C1CC1)CC2,20.95
4,Cc1cc(CNCC2(O)CCOCC2)ccc1F,-13.16
5,CCC(=O)N1CCC(c2nnc(Cn3cncn3)n2C2CC2)CC1,-3.377
6,CCn1ncc2c1CCCC2NCc1cc(Cl)c(OC)c(OC)c1 (stereo unspecified),-1.567
7,Cc1cc(=O)n2nc(Oc3ccc(F)c(F)c3)sc2n1,78.71
8,O=C(c1cnn2c1OCCC2)N1CCC(Cc2ccccc2)CC1,143.8
9,Cc1cc(CNC(=O)[C@H]2CCCCN2C(=O)OC(C)(C)C)on1,-34.39
10,CN1CCCC1c1nccnc1-c1ccc(C(=O)O)cc1 (stereo unspecified),141.8
11,Cc1cnn(CC2CCCCN2CCCS(N)(=O)=O)c1 (stereo unspecified),-7.264
12,CC(=O)N(Cc1noc(C2CC2)n1)C1CCN(Cc2cc(C)on2)C1 (stereo unspecified),124.1
13,COCCc1noc(CN2CCCC2c2c(C)nn(C)c2C)n1 (stereo unspecified),1.097
14,CC1CCN(CC(=O)NC(C#N)c2cnn(-c3ccccc3)c2)CC1 (stereo unspecified),-3.926
15,COc1ccccc1OC1(C(=O)O)CCN(c2ncccc2F)CC1,-11.09
16,O=C(C1CC=CC1)N1CC[C@@H](O)[C@H]1Cc1cccnc1,109.3
17,COc1ccccc1Oc1ncccc1CNC(=O)[C@H](N)CC(C)(C)C,-16.84
18,O=C(NCC1(O)CCCCC1)c1coc(COc2cccc(F)c2)n1,-6.674
19,COc1cc(N2CCc3ncnc(-c4ccoc4)c3CC2)ncn1,-1.629
20,O=S(=O)(Cc1nc(C2CC2)no1)c1cc(F)ccc1F,-10.78
21,O=C(O)C(F)(F)F.O=C(O)C(F)(F)F.c1cncc(-c2ccc3c(c2)CCC32CCN(Cc3nccs3)CC2)c1,11.05
22,Cc1nn(C)cc1-c1ccnc(N(C)Cc2ccc(F)cc2)n1,21.27
23,CO[C@H]1CCN(C(=O)Cc2ccc(F)cc2)[C@H]1Cc1ccncc1,101.6
24,Cc1cc(=O)n(CCNS(=O)(=O)c2cccc(C(F)(F)F)c2)cn1,121.6

row,SMILES,Percent Effect [%]
1,CN(C)Cc1cc(C2CCN(C(=O)C3CC34CCC4)CC2)nn1C.Cl (stereo unspecified),106.1
2,CC1CN(c2ncnc3c2cnn3C)CCN1c1nccs1 (stereo unspecified),136.1
3,CCCNC(=O)CNc1cc(C#N)ccc1OCC,-1.533
4,Cc1ccc(C)c2c(O)cc(CN3CCC(c4nncn4C)CC3)nc12,4.156
5,COc1cc(F)c(-n2cnc(CCNC(C)=O)c2)cc1F,-17.55
6,CCCS(=O)(=O)N1CCC2(CCC(=O)N(CCc3ccncc3)C2)CC1,3.257
7,Cc1ccc(Cl)cc1N1CCC(CNC(=O)CC(F)(F)F)C1 (stereo unspecified),-9.569
8,CN(C)S(=O)(=O)c1csc(C(=O)N2CCSCC2)c1,-1.993
9,CCCc1cc(C(=O)N2Cc3cnc(C(C)(C)C)nc3C2)ccn1,-16.23
10,O=C(O)C(F)(F)F.c1ccc(N2CCCC3(COCCN(c4nccs4)C3)C2)nc1 (stereo unspecified),-9.014
11,O=C(O)C(F)(F)F.c1csc(CN2CCc3onc(Cn4cccc4)c3C2)c1,-13.64
12,Cn1ccnc1SCC(=O)NCCC1CCCO1 (stereo unspecified),1.622
13,CC(NC(=O)N1CCN(CCc2ccccc2)CC1)c1nncn1C (stereo unspecified),-0.7448
14,CCC(C)C(=O)NCc1ccc(-n2cncn2)nc1 (stereo unspecified),-5.498
15,CCN(CC)S(=O)(=O)N1CCc2nc(C3CCNCC3)ncc2C1.Cl,116.7
16,Cc1cnc(NC(=O)N2CCC(N3CCCCC3=O)CC2)s1,0.5285
17,Cc1nc(CN2CCC(C(=O)N(C)C3CCC(C)CC3)CC2)cs1 (stereo unspecified),-8.684
18,CCCc1noc(CNc2cc(C[S+](C)[O-])ccc2Cl)n1 (stereo unspecified),-7.446
19,Cc1cccc(C(=O)N2CCCC2)c1NCC(=O)NC1(C#N)CCCC1,-7.992
20,Cc1cn2c(n1)CCC(NC(=O)c1csc(C(C)C)n1)C2 (stereo unspecified),134.7
21,Cn1cnnc1S(=O)(=O)C1CCN(S(=O)(=O)c2ccc(F)c(Cl)c2)CC1,-4.538
22,Cc1noc(C)c1CN1CCC2(CC1)NC(=O)CC2c1ccccc1.O=C(O)C(F)(F)F (stereo unspecified),92.37
23,COC(=O)Nc1cccc(C(=O)N(C)Cc2cccc(O)c2)c1,89.16
24,CC(C)Oc1ccccc1NC(=O)N1CCC(n2cncn2)CC1,90.39

row,SMILES,Percent Effect [%]
1,NS(=O)(=O)N1CCC(CSc2ccccc2)C1 (stereo unspecified),-8.118
2,CNc1cc2c(nn1)CCN(C(=O)c1cc(F)cc(F)c1)C2,8.008
3,Cc1cc(C2CCCN(CCCNS(C)(=O)=O)C2)n[nH]1 (stereo unspecified),-11.22
4,O=C(O)C(F)(F)F.O=C(c1cccnc1)N1CCC2(CC1)CCN(c1ccsc1)C2=O,13.97
5,COc1cc(CN(C)C(=O)NCc2cccnc2OC)ccc1SC,-20.02
6,Cc1csc(NC(=O)[C@@H]2C[C@H]3[C@H](CCN3c3ncccn3)O2)n1.O=C(O)C(F)(F)F,118
7,C/C(NC(=O)c1ccccn1)=C1\C(=O)C[C@@H]2[C@H]1C2(C)C,103
8,CN(Cc1ccoc1)C(=O)C1(Oc2ccc(Cl)cc2)CCNCC1,7.031
9,CN1CCN([C@@H]2CN(C(=O)c3ccsc3)[C@@H]3CCCO[C@H]23)CC1,-4.041
10,CCSCCC(=O)NS(=O)(=O)c1ccc2c(c1)OCCO2,5.287
11,COc1cccc(-n2cc(-c3ccnc(N[C@@H](CO)C(C)C)n3)cn2)c1,-10.41
12,O=C1CCNc2ncc(-c3ccc(Cl)cc3)cc2CN1C1CC1,113.7
13,O=C(O)C(F)(F)F.c1csc(CN2CCc3ncnc(C4CCOC4)c3CC2)c1 (stereo unspecified),-9.496
14,Cc1cc(C(N)=O)ccc1NC(=O)c1nc(N2CCCCC2)ncc1Cl,-13.62
15,O=C(NCc1cccc(-n2cncn2)c1)NCC(C1CC1)C1CC1,-15.59
16,CSCc1ccc(CNC2CCCN(c3ccc(C)nn3)C2)o1 (stereo unspecified),95.39
17,CCN1CCN(C[C@H]2CC[C@@H](Cc3ccc4c(c3)OCO4)O2)CC1,15.13
18,O=C(N1CCCO1)[C@@]12CCO[C@@H]1CCN(Cc1cccs1)C2.O=C(O)C(F)(F)F,96.37
19,O=C(NCc1ccccc1CN1CCCC1=O)Nc1nncs1,-15.38
20,COc1ccccc1N1CCN(C(=O)c2ccoc2)CC1,4.438
21,O=S(=O)(CC1CCOCC1)NCc1ncc(-c2ccccc2)o1,-9.674
22,CCC(O)CN1CCN(C(=O)c2cccn2Cc2cccs2)CC1 (stereo unspecified),-10.05
23,CCc1ccc(CNC(=O)CCNc2ncccn2)s1,5.252
24,CC(C)(C)N1CC(C(=O)NCc2cn3cccnc3n2)CC1=O (stereo unspecified),-9.989
